# Results published in PubChem BioAssay (Tox21).
# Records with an inconclusive call do not appear. A call without a number means that no potency is given here. Values without a mark were called inactive. Activity calls are given as the source filed them. Calls come from the whole dose curve; as a rule, active = well fitted activation curve with a large enough effect in the repeat runs; inconclusive = weak or mixed curves; inactive = flat fitted curve, though single readings scatter.
# Assay: Caspase-3/7 induction in HepG2 cells by small molecules, qHTS assay (AID 1346978); note: nearly all actives have a fitted effect of over 15% in size
# Details: HepG2 caspase-3/7 activation, Caspase-Glo luminescence, 17 h; series mostly up to 92.4 µM
# Procedure, shortened: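 Wild-type HepG2 cells (2,000/well) were settled 5 h at 37 C, 5% CO2, then exposed to compounds in DMSO for 17 h. Caspase-3/7 activity was read by luminescence 30 min after adding Caspase-Glo 3/7 reagent at room temperature.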
# Potency is the fitted concentration of half-maximal effect.
SMILES,Potency,caspase activation
Oc1ccc(-c2ccccc2)c(Cl)c1,inactive,
O=C(O)CCn1c2c(c3ccccc31)C[C@H](NS(=O)(=O)c1ccc(F)cc1)CC2,inactive,
C=CC(=O)OCC(O)COc1ccccc1 (centres undefined),inactive,
COc1cc(C(C)C)c2c(c1)S(=O)(=O)N(COc1cc(=O)n3cccc(OCCN4CCCCC4)c3n1)C2=O,,0.878% [at 19 µM]
CCCOc1sc(C(=O)N2CCC(c3cc(CN)ccc3F)CC2)c(C)c1Br,44.5 µM (active),
CCN(CC)c1ccc(N)cc1,inactive,
C=C/C=C/C=C/CCCCC,,-0.0295% [at 19 µM]
CCCCCCCCCCCCCOP(=O)(O)O,inactive,
CC(C)N=C(N)/N=C(\N)Nc1ccc(Cl)cc1,inactive,
O=C1C=CC(=O)N1c1ccccc1,inactive,
C=CC(C)C#N (centres undefined),inactive,
CCCCCCCC/C=C\CCCCCCCC(=O)OCCOC(=O)CCCCCCC/C=C\CCCCCCCC,inactive,
C1CC(COCC2CO2)CCC1COCC1CO1 (centres undefined),inactive,
CCCCOC(=O)C(C)CC (centres undefined),inactive,
C=CC(=C)CCC=C(C)C,inactive,
CSc1ccc2c(c1)N(CCC1CCCCN1C)c1ccccc1S2 (centres undefined),30.5 µM (active),
Clc1ccccc1CN1CCc2sccc2C1,inactive,
C[Si](C)(C)Cl,inactive,
C=CC(C)(CCC=C(C)C)OC(=O)/C=C/c1ccccc1 (centres undefined),inactive,
C=C(c1ccc(C(=O)O)cc1)c1cc2c(cc1C)C(C)(C)CCC2(C)C,68.6 µM (active),
C[C@H]1O[C@@H](O[C@H]2[C@@H](O)C[C@H](O[C@H]3[C@@H](O)C[C@H](O[C@H]4CC[C@@]5(C)[C@H](CC[C@@H]6[C@@H]5C[C@@H](O)[C@]5(C)[C@@H](C7=CC(=O)OC7)CC[C@]65O)C4)O[C@@H]3C)O[C@@H]2C)C[C@H](O)[C@@H]1O,inactive,
CN(Cc1cc(Br)cc(Br)c1N)C1CCCCC1,inactive,
Cc1ccc2ccc3cccc4ccc1c2c34,inactive,
CCC(C)c1cc([N+](=O)[O-])cc([N+](=O)[O-])c1OC(=O)OC(C)C (centres undefined),inactive,
CC(=O)Nc1ccc(O)cc1,inactive,
O=C1c2c(O)ccc([N+](=O)[O-])c2C(=O)c2c([N+](=O)[O-])ccc(O)c21,inactive,
COC(=O)[C@]1(C)CCC[C@@]2(C)[C@H]1CC=C1C=C(C(C)C)CC[C@@H]12,inactive,
C=C1C(C)(C)[C@@]2(Cl)C(Cl)[C@]1(Cl)C(Cl)(Cl)C2(Cl)Cl (some centres undefined),inactive,
CC(CN(C)C)CN1c2ccccc2CCc2ccccc21 (centres undefined),inactive,
